Holding throughout (experiment): NCI-60 one-dose screen, 48 h (100 = growth as untreated, 0 = no growth, -100 = all killed)
Common to all, as to conditions: 10 µM

Assay [1] deals with RPMI-8226 leukemia.
In assay [2] the test system is OVCAR-8 ovarian.
The test system of assay [3] is OVCAR-5 ovarian.
For assay [4], the system named is OVCAR-4 ovarian.
Assay [5] deals with SK-OV-3 ovarian.
In assay [6] the test system is IGROV1 ovarian.
Assay [7] concerns OVCAR-3 ovarian.
The subject of assay [8] is HS 578T breast.
For assay [9], the system named is NCI/ADR-RES ovarian.
In assay [10] the test system is T-47D breast.

The panel holds about 83,000 compounds, 20% with a hit somewhere; the sample as a whole holds those more often.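 Cell lines were cultured in 96-well plates, exposed to a single compound concentration, and assessed for percent growth 48 hours later.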 A number with no mark means an inactive call. The source made the active and inactive calls. Rule for the calls: active = growth percent below 10; inactive = the rest.

On to `COc1ccc(Nc2ccnc(NCCNc3ccnc4cc(Cl)ccc34)n2)cc1`, for which the growth in assay [1] is -22.9% (active); in [2] it was 59.5%; in [3] it was 51.2%; in [4], 37.1%; in [5], 74.7%; in [6], 24.6%. Besides, the growth in assay [7] was 60.3%; in [8] it was 76.8%; in assay [9] it was 66.8%; in assay [10] it was 34.9%.

Regarding `N=C(N)c1ccc(-c2ccc(-c3cccs3)o2)cc1`, the growth in assay [1] was -25.4% (active); in [2], 60%; in [3] it was 70.3%; in [4], 41.6%; in [5], 79.4%; in [6], 67.5%. The growth is 71.7% in assay [7], 70.3% in [8], 71.5% in assay [9] and 43.8% in [10].

For the compound `Cc1cc(N(CCCNc2ccnc3cc(Cl)ccc23)Cc2ccc3c(c2)OCO3)nc(N2CCOCC2)n1`, the growth in assay [1] was -29.6% (active); in [2], 31.7%; in [3], 77.4%; in assay [4], 23.1%; in assay [5] it was 90.5%; in assay [6], 10.9%. Further, the growth was -6.27% (active) in assay [7], 34.3% in assay [8], 46.9% in [9] and 0.442% (active) in assay [10].

Turning to `Nc1ccccc1NC(=O)CCCCC(=O)Nc1ccc2c(c1)/C(=C/c1ccc[nH]1)C(=O)N2`, the growth in [1] was 56.2%; in [2] it was 78.5%; in assay [3] it was 96.5%; in [4], 52.1%; in [5], 72.5%; in [6] it was 59.8%. The growth was 65.8% in assay [7], 52.3% in assay [8], 107% in assay [9] and 59.6% in [10].

For the compound `c1ccc(CP(Cc2ccccc2)c2ccccc2)cc1`, the growth in assay [1] was 92.7%; in assay [2], 94.8%; in assay [3], 102%; in assay [4], 113%; in [5], 100%; in [6] it was 78.6%. Moreover, the growth in assay [7] is 112%; in assay [8], 117%; in assay [9], 101%; in [10], 116%.

On to `COc1ccc(-c2cc(-c3ccc(N(C)C)cc3)c(C#N)c(N3CCCC3)n2)cc1`, for which the growth in assay [1] was 38.7%; in assay [2], 83.3%; in assay [3] it was 64.8%; in assay [4], 81.4%; in [5] it was 72.7%; in assay [6], 64.9%. The growth in [7] was 105%; in assay [8] it was 103%; in assay [9], 61.8%; in assay [10], 67%.

Regarding `c1ccc([I+]c2ccccc2)cc1`, the growth was 46.7% in assay [1]; 39.2% in assay [2]; 85.2% in [3]; 66% in assay [4]; 68.7% in assay [5]; 45.6% in [6]. In addition, the growth in assay [7] is 62.7%; in assay [8], 116%; in [9], 91.5%; in [10], 76.8%.

For the compound `CCOC(=O)C1(CC(C)C)CCOC1=O` (stereo not given), the growth is 95.6% in assay [1]; 93.8% in assay [2]; 97% in assay [3]; 95.5% in assay [4]; 101% in assay [5]; 119% in [6]. For the same compound, the growth in assay [7] is 104%; in assay [8] it was 110%; in [9] it was 98.8%; in assay [10], 99%.

For the compound `O=C1/C(=C\c2ccc(F)cc2)CN(C(=O)c2ccc([N+](=O)[O-])cc2)C/C1=C\c1ccc(F)cc1`, the growth in assay [1] was -13.3% (active); in [2], 19.5%; in [3] it was 77.1%; in [4], 50.5%; in assay [5] it was 50.8%; in [6], 33.9%. Also, the growth is 10.3% in assay [7], -9.57% (active) in assay [8], 24.3% in [9] and 64.5% in [10].

`Nc1ncnc2[nH]c(=O)[nH]c12`: the growth was 195% in assay [1]; 93.3% in assay [2]; 87.9% in assay [3]; 96.7% in assay [4]; 110% in assay [5]; 113% in assay [6]. For the same compound, the growth was 98.4% in assay [7], 144% in assay [8], 107% in [9] and 94.2% in assay [10].

Turning to `CC(=O)/C(=C/c1ccccc1)C(=O)CC(C)C`, the growth in assay [1] is 18.4%; in assay [2], 75.2%; in [3], 93.9%; in [4], 103%; in assay [5], 106%; in [6], 98.8%. The growth in assay [7] is 75.1%; in [8] it was 89.6%; in [9], 93.5%; in assay [10] it was 107%.

Regarding `C#Cc1ccc(-n2c(/C=C/c3cc(OC)cc(OC)c3)nc3ncccc3c2=O)cc1`, the growth is 25.1% in assay [1]; 66.8% in [2]; 129% in [3]; 60.2% in assay [4]; 68.1% in assay [5]; 91.9% in assay [6]. Besides, the growth is 76.4% in assay [7], 88% in [8], 77.1% in assay [9] and 71.8% in assay [10].

Turning to `O=C(Nc1ccncc1)C(=O)c1cn(S(=O)(=O)c2cc(Cl)cc(Cl)c2)c2ccccc12`, the growth in [1] was 57.1%; in assay [2], 69.1%; in assay [3] it was 89%; in assay [4], 75.5%; in assay [5], 97.2%; in assay [6], 57.6%. The growth is 59.7% in [7], 69.6% in [8], 55.3% in [9] and 56.8% in assay [10].

Take `Nc1nccc(Nc2ccccc2)n1`: the growth is 96.6% in assay [1]; 100% in [2]; 95.9% in [3]; 108% in assay [4]; 109% in assay [5]; 127% in assay [6]. Also, the growth is 114% in assay [7], 107% in assay [8], 111% in assay [9] and 112% in assay [10].

On to `COc1ccc(-c2cc(/C=C/C(=O)c3cc(OC)c(OC)c(OC)c3)[nH]n2)cc1OC`, for which the growth in assay [1] is -39.1% (active); in assay [2] it was -17.1% (active); in assay [3], 17.5%; in [4], -51.6% (active); in assay [5], 39.3%; in [6] it was -9.4% (active). In addition, the growth in [7] was -17.5% (active); in assay [8], 71%; in assay [9], 12.3%; in assay [10], -14% (active).

For the compound `O=C(CCCCC[P+](c1ccccc1)(c1ccccc1)c1ccccc1)NC(COC(=O)C(Cl)Cl)(COC(=O)C(Cl)Cl)COC(=O)C(Cl)Cl`, the growth in assay [1] was 83.3%; in [2] it was 95%; in assay [3], 98.6%; in [4], 100%; in assay [5] it was 94.3%; in assay [6], 100%. The growth in assay [7] is 103%; in assay [8], 110%; in assay [9] it was 114%; in assay [10] it was 90.8%.

As for `COc1ccc(Nc2nc3ccc(NC(=O)NC4CCCCC4)cc3[nH]c2=O)cc1`, the growth in assay [1] is 66.2%; in assay [2], 91.4%; in assay [3], 104%; in assay [4], 113%; in assay [5], 96.1%; in [6] it was 94.1%. The growth in assay [7] is 112%; in assay [8], 69.6%; in assay [9], 103%; in [10], 92.8%.

With `C#Cc1ccc(-n2c(/C=C/c3ccc(Cl)c(F)c3)nc3ncccc3c2=O)cc1`, the growth in assay [1] is -14.9% (active); in [2] it was -17.4% (active); in assay [3], 24.1%; in assay [4], -88.5% (active); in [5], -7.71% (active); in assay [6], -54.5% (active). Moreover, the growth in [7] is -79.8% (active); in assay [8], 13.8%; in assay [9] it was 1.19% (active); in assay [10], -39% (active).

For the compound `COc1ccc(-c2ccc3cc(C(=O)Nc4ccc(O)c(C(=O)/C=C/c5cc(OC)c(OC)c(OC)c5)c4)ccc3c2)cc1`, the growth was 60.2% in assay [1]; 84.9% in assay [2]; 108% in [3]; 94.5% in assay [4]; 109% in assay [5]; 89.6% in assay [6]. For the same compound, the growth in [7] is 100%; in [8] it was 102%; in assay [9], 95.4%; in [10], 85.5%.

As to `COc1ccc(OC)c(NC(=O)c2sc3nc4c(cc3c2N)C(=O)CCC4)c1`, the growth is 95.8% in assay [1]; 96.1% in [2]; 101% in [3]; 109% in assay [4]; 44.7% in assay [5]; 96.4% in assay [6]. For the same compound, the growth in [7] was 118%; in assay [8], 96.8%; in [9] it was 91%; in assay [10], 93.9%.

For the origin of these results see PubChem BioAssay (NCI).
